High-throughput results as filed in PubChem BioAssay.
ALDH1A1 inh: inhibitors of human aldehyde dehydrogenase 1A1; P00352; Purified ALDH1A1, NADH fluorescence, propionaldehyde substrate; Potency, µM (doses to about 75.3 µM), hits mostly inhibitors; 220,000 compounds, 7.3% hits; AID 1030; active = well fitted inhibition curve with a large enough effect, not every such curve was filed as active; inconclusive = small, poorly fitted or top-dose-only effect, or another doubt; inactive = no such curve, though single readings can be large or run the other way
GoLoco inh red: blocks human Gai1 binding to RGS12 GoLoco peptide, red readout. Gai1:RGS12 GoLoco peptide FP, rhodamine, 10 min. AID 880. Potency, µM (series often up to 61.6 µM), actives largely listed as inhibitors. 230,000 compounds, 0.44% hits; active = well fitted inhibition curve with a large enough effect, not every such curve was filed as active; inactive = no such curve, though single readings can be large or run the other way; also: nearly all actives have a fitted effect of over 30% in size
Target sequence (P63096 whole entry, looked up): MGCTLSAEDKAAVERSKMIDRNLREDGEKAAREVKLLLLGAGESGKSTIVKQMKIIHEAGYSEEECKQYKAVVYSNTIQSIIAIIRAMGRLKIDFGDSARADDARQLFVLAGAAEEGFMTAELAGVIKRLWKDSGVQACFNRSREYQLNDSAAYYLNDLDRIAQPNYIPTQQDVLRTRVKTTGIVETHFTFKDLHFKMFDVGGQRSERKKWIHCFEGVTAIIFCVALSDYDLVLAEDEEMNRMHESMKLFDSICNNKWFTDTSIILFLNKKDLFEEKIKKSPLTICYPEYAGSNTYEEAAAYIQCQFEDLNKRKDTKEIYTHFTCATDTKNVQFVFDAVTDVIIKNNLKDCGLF
Sfp PPTase inh: Sfp phosphopantetheinyl transferase inhibition | 310,000 compounds, 3.5% hits | Q9F4F7 | Potency, µM, most hits filed as inhibitors | AID 1490 | Biochemical Sfp PPTase activity, qHTS;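 also: the enzyme is Sfp with the accession as filed and its product quenches rhodamine fluorescence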
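Fluorescence-quenching assay: 15 nM Sfp-PPTase preincubated 15 min at room temperature with compound, then 5 uM rhodamine-CoA and 12.5 uM BHQ-2-labelled YbbR peptide added. Fluorescence (ex 525/em 598 nm) read at start and after 30 min; difference gives rate.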
FBPA coupling cs: counter-screen for Giardia aldolase inhibitors: coupling enzyme system; activity change, negative = inhibition, % at 58.2 µM, hits read low; coupling enzyme system counterscreen, AmpLite Red fluorescence; 290,000 compounds, 0.67% hits; in the data active = activity change below about -30%
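Counterscreen lacking aldolase: glyceraldehyde-3-phosphate coupling-enzyme reagent preincubated 10 min at RT with compound (at 57.5 uM final), then substrate/coupling system with AmpLite Red added; fluorescence read at 525/598 nm after 20 min RT.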
KDM4E inh: inhibitors of human JMJD2E histone demethylase; B2RXH2; JMJD2E catalytic domain, FDH-coupled NADH fluorescence (FDH is formaldehyde dehydrogenase); Potency, µM (doses to about 57.1 µM), hits mostly inhibitors; 230,000 compounds, 1.6% hits; active = well fitted inhibition curve with a large enough effect, not every such curve was filed as active; inconclusive = small, poorly fitted or top-dose-only effect, or another doubt; inactive = no such curve, though single readings can be large or run the other way; also: nearly all actives have a fitted effect of over 50% in size
Target sequence (B2RXH2 1-337 limits assumed): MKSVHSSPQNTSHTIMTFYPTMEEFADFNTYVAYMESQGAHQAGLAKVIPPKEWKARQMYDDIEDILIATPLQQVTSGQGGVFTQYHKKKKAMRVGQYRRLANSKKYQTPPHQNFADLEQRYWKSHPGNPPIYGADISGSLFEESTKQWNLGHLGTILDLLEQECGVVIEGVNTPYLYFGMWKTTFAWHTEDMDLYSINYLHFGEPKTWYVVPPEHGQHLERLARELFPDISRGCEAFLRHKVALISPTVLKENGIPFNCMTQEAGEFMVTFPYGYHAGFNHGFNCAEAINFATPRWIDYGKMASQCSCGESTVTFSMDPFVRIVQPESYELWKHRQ
NPSR antagonist: neuropeptide S receptor (human) antagonism, cAMP; Potency, µM (series often up to 38.3 µM), actives largely listed as inhibitors; 220,000 compounds, 1% hits; AID 1461; CHO-NPSR cells, cAMP TR-FRET, antagonist mode; Q6W5P4; also: nearly all actives have a fitted effect of over 50% in size
Large screens that a line does not name were inactive. Sampled rows, rich in hits. Any-hit rate of the full collection: about 8.5%. Unless noted, calls follow the shape of the dose curve; as a rule, active = well fitted curve in the direction sought with a large enough effect; inconclusive = small, poorly fitted or top-dose-only effect, or another doubt; inactive = no such curve, though single readings can be large; an effect the other way counts as inactive or inconclusive.

COc1ccc(NS(=O)(=O)c2cccc(C(=O)N/N=C(\C)c3ccncc3)c2)cc1	ALDH1A1 inh inconclusive
COc1ccccc1NS(=O)(=O)c1cc(NC(=O)c2sccc2C)ccc1N1CCOCC1	none (no result: ALDH1A1 inh)
CCOc1ccc2nc(N(CCN(C)C)C(=O)c3ccc4c(c3)CCCC4)sc2c1	Sfp PPTase inh 50µM (no result: ALDH1A1 inh, GoLoco inh red, FBPA coupling cs, KDM4E inh, NPSR antagonist)
CCCc1nc2ccccc2c(C(=O)OCC(=O)Nc2ccc(S(=O)(=O)N3CCOCC3)cc2)c1CC	NPSR antagonist 10µM
NS(=O)(=O)c1ccc(Nc2ccc([N+](=O)[O-])c3nonc23)cc1	Sfp PPTase inh 79µM, FBPA coupling cs -33 (no result: ALDH1A1 inh)
COC(=O)COC(=O)c1ccc(-n2nnnc2SC)cc1	ALDH1A1 inh inconclusive
Cc1cccnc1NCc1ccc(O)c2ncccc12	ALDH1A1 inh 20µM, KDM4E inh 18µM
CCOCCOC(=O)c1[nH]c2c(c1C)C(=O)CC(c1ccccc1)C2 (stereo not drawn)	none (no result: ALDH1A1 inh, GoLoco inh red, KDM4E inh, NPSR antagonist)
O=C1C(=O)N(c2cccc(Cl)c2)C(c2ccccc2[N+](=O)[O-])/C1=C(\O)c1ccccc1 (stereo not drawn)	Sfp PPTase inh 22µM
Cc1cc(C(=O)N/N=C/c2ccc(Cl)c([N+](=O)[O-])c2)c(C)n1-c1ccc(F)cc1	ALDH1A1 inh inconclusive, KDM4E inh 22µM
Cc1cc(=O)n(CCCO)c(O)c1C#N	FBPA coupling cs -38.3, KDM4E inh inconclusive
O=C(COc1ccccc1[N+](=O)[O-])N/N=C/c1ccc(O)c([N+](=O)[O-])c1	ALDH1A1 inh 25.1µM
CCOc1ccccc1/C=N/NC(=O)c1c(C)nc2ccc(Br)cn12	FBPA coupling cs -45 (no result: ALDH1A1 inh, GoLoco inh red, KDM4E inh, NPSR antagonist)
CCC(C)C(NC(=O)OC(C)(C)C)C(=O)NC1COC2CC(n3cc(C)c(=O)[nH]c3=O)OC12 (stereo not drawn)	none (no result: ALDH1A1 inh, GoLoco inh red, KDM4E inh, NPSR antagonist)
O=Cc1cn(-c2ccccc2)nc1-c1ccc2c(c1)OCCO2	ALDH1A1 inh 18µM
O=C(CS(=O)Cc1ccco1)NCC=CCOc1cc(CN2CCCCC2)ccn1 (stereo not drawn)	none (no result: ALDH1A1 inh, GoLoco inh red, FBPA coupling cs, KDM4E inh, NPSR antagonist)
Oc1ccccc1C(Sc1nc2ccccc2s1)Sc1nc2ccccc2s1	ALDH1A1 inh 0.71µM (no result: Sfp PPTase inh, FBPA coupling cs, KDM4E inh, NPSR antagonist)
CCOC(=O)C1=C(c2ccccc2)OC(N)=C(C#N)C1c1ccncc1 (stereo not drawn)	ALDH1A1 inh inconclusive, Sfp PPTase inh inconclusive
CCCn1c(CN2CCN(c3cccc(Cl)c3)CC2)nc2c1c(=O)n(C)c(=O)n2C	ALDH1A1 inh inconclusive
O=C(Nc1ccccc1C(=O)Nc1ccncc1)c1ccccc1	none (no result: ALDH1A1 inh, GoLoco inh red, KDM4E inh, NPSR antagonist)
O=C(Nc1cc(C(F)(F)F)ccc1N1CCOCC1)C1Cc2ccccc2CN1C(=O)c1ccco1 (stereo not drawn)	ALDH1A1 inh 22µM, Sfp PPTase inh 28µM, KDM4E inh inconclusive
O=C1CC(N2CCN(c3cccc(C(F)(F)F)c3)CC2)C(=O)N1c1ccc(F)cc1 (stereo not drawn)	none
Nn1cnn(Cc2ccccc2)c1=S	ALDH1A1 inh 25.1µM, Sfp PPTase inh inconclusive
NS(=O)(=O)c1ccc(NC(=O)NC2CCCCC2)cc1	none
C=C1SC(Nc2c(C)cc(C)cc2C)=NC12CCCCC2	none (no result: ALDH1A1 inh)
COC(=O)c1ccccc1NC1=C/C(=N\S(=O)(=O)c2ccc(C(=O)O)cc2)c2ccccc2C1=O	Sfp PPTase inh 56µM, FBPA coupling cs -48 (no result: ALDH1A1 inh, GoLoco inh red, KDM4E inh, NPSR antagonist)
COC(=O)c1c(NC(=O)/C=C/C(=O)O)sc(C)c1-c1ccc(C)cc1	ALDH1A1 inh inconclusive
Cc1cc(=O)[nH]c(NN=C(CC(C)C)CC(C)C)n1	Sfp PPTase inh 56.2µM, KDM4E inh inconclusive
CC(=O)OC(c1nc2ccccc2c(=O)n1C1CC2(OC1=O)c1ccccc1N1C(=O)C(C)(C)N(O)C12)C(C)C (stereo not drawn)	none (no result: ALDH1A1 inh)
Cc1ccc(NC(=S)Nc2cccc3ccccc23)cc1F	Sfp PPTase inh inconclusive (no result: ALDH1A1 inh, GoLoco inh red, KDM4E inh, NPSR antagonist)
Cc1ccc(OCC(=O)Nc2ccccc2-c2ccccc2)cc1	none
COc1ccc(NC(=O)CC(CC(=O)O)c2cc(OC)c(OC)c(OC)c2)cc1 (stereo not drawn)	none (no result: ALDH1A1 inh)
COc1ccc(CCNCC(O)c2ccccc2)cc1 (stereo not drawn)	KDM4E inh 7.94µM
CCC(=O)c1ccc2c(c1)N(CCCN1CCN(CCO)CC1)c1ccccc1S2	Sfp PPTase inh 79µM (no result: ALDH1A1 inh, GoLoco inh red, FBPA coupling cs, KDM4E inh, NPSR antagonist)
CC1CCN(S(=O)(=O)c2cc3c4c(c2)C(C)C(=O)N4CCC3)CC1 (stereo not drawn)	none (no result: ALDH1A1 inh, GoLoco inh red, FBPA coupling cs, KDM4E inh, NPSR antagonist)
CCN(CC)S(=O)(=O)c1cccc(C(=O)N/N=C/c2ccc(N3CCOCC3)cc2)c1	ALDH1A1 inh inconclusive
Cc1ccc(NC(=O)CNC(=O)c2ccco2)c(Cl)c1	Sfp PPTase inh inconclusive (no result: ALDH1A1 inh, GoLoco inh red, KDM4E inh, NPSR antagonist)
CCN(CC)S(=O)(=O)c1ccc(O)c(NS(=O)(=O)c2ccccc2F)c1	ALDH1A1 inh 13µM, Sfp PPTase inh 50µM
COc1ccc(S(=O)(=O)Nc2ccc(S(=O)(=O)N3CCCC3)cc2)cc1	ALDH1A1 inh 0.0891µM
COc1ccccc1C1CC(=O)Oc2ccc(C(C)(C)C)cc21 (stereo not drawn)	none (no result: KDM4E inh, NPSR antagonist)
O=c1c(CN2CCN(Cc3ccccc3)CC2)coc2ccc(Cl)cc12	ALDH1A1 inh 8.91µM
O=[N+]([O-])c1cccc(N=Cc2sc3ccccc3c2O)c1	ALDH1A1 inh inconclusive, KDM4E inh 28µM
C=CCn1c(SCC(=O)Nc2cc3oc4ccccc4c3cc2OC)nnc1-c1cnccn1	ALDH1A1 inh 28µM, KDM4E inh inconclusive, NPSR antagonist inconclusive (no result: GoLoco inh red)
CCN(CC)C(=O)c1ccc2c(=O)n(CCOC)c(=S)[nH]c2c1	ALDH1A1 inh 11.2µM
CCOC(=O)c1noc(C)c1C(=O)Nc1nc(C)cc(C)n1	ALDH1A1 inh 20µM
Cn1c(CNC(=O)CNC(=O)c2ccccc2)cc(=O)n(C)c1=O	none (no result: ALDH1A1 inh, GoLoco inh red, KDM4E inh, NPSR antagonist)
CC1(C)C(O)C=C[C@@]2(C)C1CC(=O)O[C@@]1(C)C3=CC(=O)OC(c4ccoc4)[C@]3(C)CCC21 (stereo partly drawn)	ALDH1A1 inh 22.4µM (no result: NPSR antagonist)
CC(N1CCOC1=O)S(=O)(=O)c1ccccc1 (stereo not drawn)	Sfp PPTase inh 63µM, KDM4E inh inconclusive
Cc1ccc(-c2nn(-c3ccccc3)cc2C2SCC(=O)N2Cc2ccccc2)o1 (stereo not drawn)	ALDH1A1 inh 28.2µM, Sfp PPTase inh 22.4µM, KDM4E inh inconclusive
Cc1c(C(=O)O)cccc1-n1c(C)cc(/C=N/Nc2ccc([N+](=O)[O-])cn2)c1C	Sfp PPTase inh 32µM, NPSR antagonist 10µM (no result: ALDH1A1 inh)
CC1(C)CC(=O)C(C=Nc2ccc(N)cc2)=C(O)C1	ALDH1A1 inh 11µM, KDM4E inh inconclusive
Cc1cc(C)nc(SCc2ccc(C(=O)NN=C3C4CC5CC(C4)CC3C5)cc2)n1	ALDH1A1 inh 3.5µM
COc1cccc(-n2nnnc2SCC(=O)N2CCCc3ccccc32)c1	ALDH1A1 inh 5.6µM
